Screening data as filed in PubChem.
p53 reactivation: qHTS assay for re-activators of p53 using a Luc reporter; H1299 p53-A138V BP100-luciferase reporter, luminescence, 24 h; Potency, µM (doses to about 92.2 µM), for inactives: at the highest dose activity change, positive = activation, hits mostly activators; hit rate 0.063% among 320,000; AID 504706, 2011; also: potency is read from the fitted curve at half-maximal effect; % of control where 0% means no effect; nearly all actives have a fitted effect of over 45% in size
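H1299 (p53-null), stable ts p53-A138V + BP100-Luc; 1000 cells/well, Opti-MEM/10% FBS; cpd 4 pt, 1:5; 24 h, 37 deg C, 5% CO2; detection reagent 10 min RT; luminescence.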
RORgamma inh: qHTS for inhibitors of ROR gamma transcriptional activity; Nuclear receptor ROR-gamma (Mus musculus), P51450; Drosophila S2 Gal4-RORgamma UAS-luciferase reporter, 20 h; Potency, µM (titrated, usually from 53.6 µM), for inactives: top-dose activity change, negative = inhibition, actives largely listed as inhibitors; hit rate 5.4% among 310,000; AID 2551, 2010; also: potency is read from the fitted curve at half-maximal effect; % is scaled to controls: 0 for no effect and ±100 for the full control effect; nearly all actives have a fitted effect of over 60% in size
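Drosophila Schneider cells stably carrying a metallothionein-driven Gal4 DBD–ROR gamma fusion and a UAS-Photinus luciferase reporter were exposed to compound for 1 hr, then induced with copper sulfate (700 uM final) for 20 hr at ambient temperature before luminescence reading.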
Six1-Eya2 inh: qHTS Assay for Inhibitors of the Six1/Eya2 Interaction; activity change, % (concentration not given with the values); hit rate 0.56% among 360,000; AlphaScreen GST-Six1/His-Eya2 binding, biochemical; hits give low values; in the data active = activity change below about -65%; inconclusive = mostly about -30% to -63%; also: % is scaled to controls: 0 for no effect and ±100 for the full control effect
Target sequence (O00167 whole entry, looked up): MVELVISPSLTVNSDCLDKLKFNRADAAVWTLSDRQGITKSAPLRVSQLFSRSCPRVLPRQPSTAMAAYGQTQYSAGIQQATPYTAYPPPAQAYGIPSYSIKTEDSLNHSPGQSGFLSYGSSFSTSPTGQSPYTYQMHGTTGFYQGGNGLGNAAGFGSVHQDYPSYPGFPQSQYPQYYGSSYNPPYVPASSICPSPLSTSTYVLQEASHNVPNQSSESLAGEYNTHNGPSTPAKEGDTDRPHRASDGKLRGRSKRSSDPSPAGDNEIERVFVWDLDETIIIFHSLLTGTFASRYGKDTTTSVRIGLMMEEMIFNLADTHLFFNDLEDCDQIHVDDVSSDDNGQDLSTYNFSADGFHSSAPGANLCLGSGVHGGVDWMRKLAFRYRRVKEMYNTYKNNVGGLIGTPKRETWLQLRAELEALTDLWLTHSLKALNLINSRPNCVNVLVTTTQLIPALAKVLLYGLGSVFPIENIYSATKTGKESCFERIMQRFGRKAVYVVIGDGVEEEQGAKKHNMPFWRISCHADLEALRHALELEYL
Target sequence (Q15475 whole entry, looked up): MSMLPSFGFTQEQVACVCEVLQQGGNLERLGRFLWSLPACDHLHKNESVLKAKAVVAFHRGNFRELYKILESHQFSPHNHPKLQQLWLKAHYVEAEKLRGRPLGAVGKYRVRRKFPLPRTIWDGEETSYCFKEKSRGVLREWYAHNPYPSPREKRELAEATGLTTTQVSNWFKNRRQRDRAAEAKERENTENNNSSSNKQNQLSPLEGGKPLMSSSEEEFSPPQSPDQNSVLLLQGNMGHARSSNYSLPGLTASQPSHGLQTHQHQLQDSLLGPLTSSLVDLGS
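Homogeneous AlphaScreen proximity assay pairing GST-Six1 with His-tagged Eya2 (added as 5X mix: 250 nM and 500 nM) in 50 mM Tris pH 8.0, 300 mM NaCl, 1 mM TCEP. Glutathione donor and nickel acceptor beads; 1 h, 37 °C, dark.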
CtBP-E1A blk: qHTS Assay for Inhibitors of the CtBP/E1A Interaction. hit rate 0.49% among 340,000. AlphaScreen GST-E1A/His-CtBP binding, 1536-well; hits give low values. activity change, % (concentration not given with the values); in the data active = activity change below about -65%; inconclusive = mostly about -30% to -63%; also: % is scaled to controls: 0 for no effect and ±100 for the full control effect
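Steps: dispense buffer (Tris pH 8.0, NaCl 300 mM, TCEP 1 mM, BSA, Tween 20); add 5X protein mix (GST-E1A, His-CtBP, 125 nM each); pin 23 nL compound; 2 h at 37 °C, dark; add 5X beads (50 ug/mL); 1 h; read.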
VP16 counter: VP16 counterscreen qHTS for inhibitors of ROR gamma transcriptional activity; hit rate 3.5% among 310,000; Potency, µM (top dose mostly 53.6 µM), inactives show at the highest dose activity, negative = inhibition, hits mostly inhibitors; AID 2546, 2010; Drosophila S2 Gal4-VP16 UAS-luciferase, luminescence, 20 h;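 also: Gal4-VP16 expression switched on by copper sulfate through the metallothionein promoter; potency is read from the fitted curve at half-maximal effect; % is scaled to controls: 0 for no effect and ±100 for the full control effect; nearly all actives have a fitted effect of over 50% in size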
Active calls of the source: *; ? = inconclusive; · = not tested or not shown; [ ] = dose if it differs, or a comment. Sampled rows, rich in hits. Any-hit rate of the full collection: about 5.4%. Unless noted, calls follow the shape of the dose curve; as a rule, active = well fitted curve in the direction sought with a large enough effect; inconclusive = small, poorly fitted or top-dose-only effect, or another doubt; inactive = no such curve, though single readings can be large; an effect the other way counts as inactive or inconclusive.

SMILES	p53 reactivation	RORgamma inh	Six1-Eya2 inh	CtBP-E1A blk	VP16 counter
COc1ccc(Cl)cc1NC(=O)C/C(C)=N/NC(=O)CCc1ccccc1	-7%	?	-11	24	13%
CSc1nc2ccc3nc(NC(=O)c4cccs4)sc3c2s1	?	6.3µM*	6	6	-4%
COc1cccc(NC(=S)NC(=O)Cc2ccc(Cl)cc2)c1	·	7.1µM*	9	21	7.1µM*
CCS(=O)(=O)N1Cc2ccccc2CC1C(=O)Nc1nc2c(C)cccc2s1 (stereo not drawn)	?	3.5µM*	-1	-5	5.6µM*
C[C@H](NC(=O)c1nc[nH]c1C(=O)NCC(=O)OC(C)(C)C)C(=O)OC(C)(C)C	2%	13µM*	5	·	?
FC(F)(F)c1ccccc1NC(=S)N1CCN(c2ncccn2)CC1	22%	13µM*	-1	2	-10%
CCN(CC)c1ccc2cc(-c3nc4ccccc4[nH]3)c(=O)oc2c1	33%	2.8µM*	22	5	-7%[0.365 µM]
COc1cccc(-c2nnc(NC(=O)c3ccc(S(=O)(=O)N4CCOCC4)cc3)o2)c1	0%	0.5µM*	-10	-14	0.89µM*
CC(=O)CSc1nc(-c2ccccc2)c(-c2ccccc2)o1	-4%	7%	2	16	-9%
Cc1nc(Nc2ccccc2)sc1C	9%	3.5µM*	-9	-6	13µM*
Cc1cccc2nc(COc3ccc(-c4ccccc4)cc3)cn12	2%	13µM*	·	·	3%
COc1cccc(Cn2c(=O)c(CCc3ccccc3)nc3cnc(N4CCN(C)CC4)nc32)c1	·	-25%	·	·	2%
C=CCOc1cccc(C(=O)/C=C2/C(=O)Nc3ccccc32)c1	-15%	13µM*	0	12	?
O=[N+]([O-])c1cc([N+](=O)[O-])c2nonc2c1Nc1ccc(O)cc1	6%	11µM*	4	·	13µM*
Cc1ccc(C(=O)C(c2ccccc2)N2Cc3ccccc3C2=N)cc1 (stereo not drawn)	-3%	4µM*	-28	-24	10µM*
COc1ccc(/C=C2\SC(=NCc3ccccc3)NC2=O)cc1	8%	43%	-6	0	-7%
O=C(c1ccccc1)c1cc(Cl)ccc1N1C(=O)C=CC1=O	-12%	?	0	2	16µM*
CCn1nnc(NC(=S)NC(=O)c2ccc(-c3cccc(Cl)c3)o2)n1	0%	0.28µM*	?	?	2.8µM*
CCCn1c(C(C)Nc2nc(-c3ccc(OC)cc3)cs2)nc2ccccc21 (stereo not drawn)	13%	7.9µM*	-8	0	?
COc1ccc(N2CC(C(=O)N/N=C/c3cc([N+](=O)[O-])ccc3O)CC2=O)cc1 (stereo not drawn)	3%	5.6µM*	-90*	-77*	18µM*
C=C(C)CNC(=S)N/N=C/c1c(F)cccc1F	0%	1.8µM*	0	-3	6.3µM*
COc1ccc(C(=O)NN=C2CCCC2)c(OC)c1	1%	11%	-5	-14	5%
COC(=O)c1sccc1N/N=C/c1cccc(OC)c1O	?	?	-4	0	16µM*
COc1cccc(C(=O)NN2C(=S)N(c3ccccc3)C(=O)C2CC(N)=O)c1 (stereo not drawn)	23%	?	-19	1	-15%
CCOC(=O)Cn1c(C)nc2ccccc21	14%	-18%	10	9	-6%
SMILES	p53 reactivation	RORgamma inh	Six1-Eya2 inh	CtBP-E1A blk	VP16 counter
Cn1c(=O)c(C(=O)COC(=O)c2cc(C(F)(F)F)nc3c(C(F)(F)F)cccc23)c(N)n(Cc2ccccc2)c1=O	·	-16%	·	·	-5%
COCCCN(C(=S)NC(=O)C(C)(C)C)c1c(N)n(Cc2ccccc2)c(=O)[nH]c1=O	1%	-32%	14	21	2%
Fc1cccc(C2NC(=S)NC3=C2N2CCC3CC2)c1 (stereo not drawn)	-4%	-35%	5	-13	-9%
COc1cc(/C=N\NC(=O)c2cccnc2)ccc1OC(=O)c1ccccc1Cl	10%	-3%	-4	2	2%
CC(C)NC(=O)C1COc2ccccc2O1 (stereo not drawn)	2%	-33%	-1	·	1%
CC(=O)Nc1ccc(-c2ccnc3c2CC(C(=O)Nc2cccnc2)O3)cc1 (stereo not drawn)	·	·	-7	0	·
O=C1C=C(NCc2ccccc2)c2ccccc2C1=O	-12%	16µM*	?	-29	?
C=CCOc1ccc(CN(C)Cc2nc3cc(C(F)(F)F)ccc3c(=O)[nH]2)cc1	-3%	7.1µM*	1	6	?
COc1ccc(C(=O)NNC2=Nc3cccc4cccc2c34)cc1	-2%	0.56µM*	-1	-4	?
C=CCN(C(C(=O)OC)C(C)C)S(=O)(=O)C=C (stereo not drawn)	·	-1%	·	·	19%
CCCCC(CC)COC(=O)c1ccccc1O (stereo not drawn)	·	-21%	·	·	-9%
O=C(CNc1ccc(F)cc1)N/N=C/c1c(O)ccc2ccccc12	7%	1.3µM*	-16	?	2.8µM*
Cc1ccc(-n2[nH]c(C)c(C=NCc3ccncc3)c2=O)cc1	12%	6%	6	2	-16%
CCOc1ccc2[nH]c(=O)c(CN(CCc3ccccc3)C(=O)c3cnccn3)cc2c1	-7%	12%	-2	4	-3%
CCOc1ccc(NC(=S)N(CCCN2CCOCC2)Cc2cn(C)c3ccccc23)cc1	-13%	13µM*	-24	-23	?
O=C(C1CCCCC1)N1CCC(c2nc3ccccc3[nH]2)CC1	-3%	36%	1	7	-3%
CN(C)S(=O)(=O)Oc1ccc(Cl)cc1C(=O)Nc1ccc(F)cc1F	-4%	42%	7	12	8%
Cc1ccc(/C=N/NC(=O)c2csc(C)c2)o1	26%	26%	-3	-2	-10%
COc1ccc(NC(=O)CSC2CC(=O)N(c3ccc4c(c3)OCCO4)C2=O)cc1 (stereo not drawn)	29%	?	1	3	5µM*
O=C(N/N=C/c1cc2c(cc1[N+](=O)[O-])OCO2)c1ccc2c(c1)OCO2	-2%	17%	-12	1	2%
O=C(CC1SC(=O)N(c2ccccc2)C1=O)Nc1ccc(Cl)cc1 (stereo not drawn)	10%	16µM*	-8	-18	-6%
COC(=O)c1cc(OC)nc2ccc(Br)cc12	-2%	9%	71	·	1%
N#Cc1ccc(CN2CCC3(CC2)CCN(C(=O)c2ccncc2)CC3)cc1	·	-18%	·	·	0%
